Measurements as given in PubChem BioAssay (Tox21).
Several values for one entry are separate records, joined by “and”; a condition that tells them apart may be missing. Equal entries are not always repeated. Records with an inconclusive call do not appear. Entries that show only a call come without a potency. Some compounds were tested as several samples or in several runs, with calls that do not always agree. Activity calls are given as the source filed them. Unless noted, calls come from the whole dose curve; as a rule, active = well fitted curve in the direction sought with a large enough effect in the repeat runs; inconclusive = weak or mixed curves; inactive = no such curve, though single readings can be large; an effect the other way counts as inactive or inconclusive.

How the values were obtained:
[1] = qHTS assay to identify small molecule agonists of H2AX (AID 1224845; active = well fitted activation curve with a large enough effect in the signal ratio in the repeat runs, not every such curve was filed as active; the % refers to the signal ratio)
Summary of the method: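 Phospho-H2AX Ser139 measured by HTRF (ex 320 nm; em 665 and 620 nm) after 24 hr antibody incubation. Compounds, 15 concentrations, 0.76% DMSO, were applied to CHO-K1 cells for 3hr at 37C before lysis.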

[2] = qHTS assay to identify small molecule agonists of the hypoxia (HIF-1) signaling pathway (AID 1224846; active = well fitted activation curve with a large enough effect in the signal ratio in the repeat runs, not every such curve was filed as active; the % refers to the signal ratio)
Summary of the method: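 ME-180 HRE-bla reporter cells; compounds in DMSO, 17 h at 37C; read-out beta-lactamase via CCF4-AM FRET.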

[3] = qHTS assay to identify small molecule agonists of H2AX - cell viability counter screen (AID 1224847; calls by dose curve; note: nearly all actives have a fitted effect of over 30% in size; note: potency is the fitted concentration of half-maximal effect)
Summary of the method: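 Cytotoxicity counter screen in wild-type CHO-K1 cells: a 3 hr compound treatment at 37C across 15 concentrations, followed by CellTiter-Glo luminescence to gauge viable cells.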

[4] = qHTS RealTime-Glo MT Cell Viability Assay in HepG2 cells - 24 hour (AID 1224867); note: nearly all actives have a fitted effect of over 50% in size
Summary of the method: (§1)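 Real-time, nonlytic viability: 600 HepG2 cells/well mixed with NanoLuc enzyme plus prosubstrate; 5 h settle, compound (DMSO) added by pintool; luminescence monitored over 40 h at 37 C.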

[5] = qHTS RealTime-Glo MT Cell Viability Assay in HEK293 cells - 32 hour (AID 1224868); note: nearly all actives have a fitted effect of over 50% in size; note: potency is the fitted concentration of half-maximal effect
Summary of the method: (§2)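 Cells + reagent dispensed (600 cells/well, HEK293) → 5 h at 37 C/5% CO2 → 23 nL compound in DMSO pinned → 40 h at 37 C → luminescence read at 0, 8, 16, 24, 32, 40 h.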

[6] = A CellTox Green Cytotoxicity Assay to monitor cytotoxicity in HEK293 cells - 0 hour (AID 1224869); note: nearly all actives have a fitted effect of over 50% in size
Summary of the method: (§3)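 Real-time, in one plate: 600 HEK293 cells/well with dead-cell DNA dye, pinned compound after 5 h, 37 C incubation over 40 h; viable cells give no appreciable fluorescence.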

[7] = qHTS RealTime-Glo MT Cell Viability Assay in HepG2 cells - 40 hour (AID 1224870); note: nearly all actives have a fitted effect of over 50% in size
Summary of the method: (§4)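 Real-time viability: cells seeded at 600 per well together with NanoLuc and cell-permeant prosubstrate, compounds added after 5 h incubation. Luminescence tracked at 0, 8, 16, 24, 32 and 40 h of exposure.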

[8] = qHTS RealTime-Glo MT Cell Viability Assay in HEK293 cells - 16 hour (AID 1224872); note: nearly all actives have a fitted effect of over 50% in size; note: potency is the fitted concentration of half-maximal effect
Summary of the method: as §2

[9] = qHTS RealTime-Glo MT Cell Viability Assay in HepG2 cells - 8 hour (AID 1224873); note: nearly all actives have a fitted effect of over 55% in size
Summary of the method: as §4

[10] = qHTS RealTime-Glo MT Cell Viability Assay in HEK293 cells - 40 hour (AID 1224874); conditions: RealTime-Glo luminescence; max response: stronger effect = lower value; note: nearly all actives have a fitted effect of over 50% in size; note: potency is the fitted concentration of half-maximal effect
Summary of the method: (§5)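 Kinetic, non-lysing viability readout. Seed HEK293 (600/well) with reagent, incubate 5 h at 37 C/5% CO2, pin 23 nL compound in DMSO, incubate at 37 C, read luminescence at 0, 8, 16, 24, 32, 40 h.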

[11] = A CellTox Green Cytotoxicity Assay to monitor cytotoxicity in HEK293 cells - 24 hour (AID 1224875); note: nearly all actives have a fitted effect of over 45% in size
Summary of the method: as §3

[12] = A CellTox Green Cytotoxicity Assay to monitor cytotoxicity in HepG2 cells - 16 hour (AID 1224876); note: nearly all actives have a fitted effect of over 45% in size
Summary of the method: (§6)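 Cytotoxicity was tracked as dead-cell DNA fluorescence in HepG2 cells treated with test compounds at 37 C; each time-point value comes from one kinetic series spanning 0, 8, 16, 24, 32 and 40 h.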

[13] = qHTS RealTime-Glo MT Cell Viability Assay in HepG2 cells - 32 hour (AID 1224877); note: nearly all actives have a fitted effect of over 55% in size
Summary of the method: as §1

[14] = A CellTox Green Cytotoxicity Assay to monitor cytotoxicity in HepG2 cells - 40 hour (AID 1224879); note: nearly all actives have a fitted effect of over 40% in size; note: potency is the fitted concentration of half-maximal effect
Summary of the method: as §6

[15] = qHTS RealTime-Glo MT Cell Viability Assay in HEK293 cells - 0 hour (AID 1224880); note: nearly all actives have a fitted effect of over 45% in size; note: potency is the fitted concentration of half-maximal effect
Summary of the method: as §5

[16] = A CellTox Green Cytotoxicity Assay to monitor cytotoxicity in HEK293 cells - 32 hour (AID 1224881); note: nearly all actives have a fitted effect of over 40% in size; note: potency is the fitted concentration of half-maximal effect
Summary of the method: as §3

[17] = A CellTox Green Cytotoxicity Assay to monitor cytotoxicity in HEK293 cells - 40 hour (AID 1224871); note: nearly all actives have a fitted effect of over 45% in size; note: potency is the fitted concentration of half-maximal effect
Summary of the method: as §3

[18] = A CellTox Green Cytotoxicity Assay to monitor cytotoxicity in HepG2 cells - 24 hour (AID 1224878); note: nearly all actives have a fitted effect of over 45% in size; note: potency is the fitted concentration of half-maximal effect
Summary of the method: as §6

[19] = qHTS assay to identify small molecule antagonists of the estrogen related receptor (ERR) signaling pathway from Tox21 library (AID 1224848); note: nearly all actives have a fitted effect of over 50% in size
Summary of the method: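 Luciferase luminescence (ONE-Glo, 30 min room temperature) was the read-out. Cells of the NTP-supplied ERR line, 2,000 per well, were given 6 h at 37 C before compound addition in DMSO and 18 h exposure at 37 C.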

[20] = qHTS assay to identify small molecule agonists of the estrogen related receptor (ERR) signaling pathway from Tox21 library (AID 1224849; calls by dose curve; note: nearly all actives have a fitted effect of over 15% in size); conditions: ERR reporter cell line, ONE-Glo luciferase, 18 h
Summary of the method: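 Luciferase activity in ERR pathway reporter cells served as the agonist readout; exposure lasted 18 h at 37 C, with ONE-Glo detection after 30 min at room temperature.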

For `COc1ccccc1O`, the Potency [1] was “inactive”, the outcome [2] was “inactive” and the Potency [3] was “inactive”. The outcome [4] was “inactive”, the Potency [5] was “inactive” and the Potency [6] was “inactive”. For the same molecule, the outcome [7] was “inactive”, the Potency [8] was “inactive” and the outcome [9] was “inactive”. The max response [10] was 18.7% (inactive) and 1.57% (inactive) and 2.8% (inactive), the Potency [11] was “inactive” and the Potency [12] was “inactive”. For the same molecule, the outcome [13] was “inactive”, the Potency [14] was “inactive” and the Potency [15] was “inactive”. For the same molecule, the Potency [16] was “inactive”.
In the case of `C[C@]12C[C@H](O)[C@H]3[C@@H](CCC4=CC(=O)CC[C@@]43C)[C@@H]1CC[C@@H]2C(=O)CO`, the Potency [1] is reported as “inactive”, the outcome [2] is reported as “inactive” and the Potency [3] is reported as “inactive”. The Potency [5] was “inactive”, the Potency [6] was “inactive” and the outcome [7] was “inactive”. The Potency [17] was “inactive”, the Potency [8] was “inactive” and the outcome [9] was “inactive”. For the same molecule, the max response [10] was -9.57% (inactive), the Potency [11] was “inactive” and the Potency [12] was “inactive”. For the same molecule, the outcome [13] was “inactive”, the Potency [14] was “inactive” and the Potency [15] was 13.8 µM (active). For the same molecule, the Potency [16] was “inactive”.
In the case of `CN(C)Cc1cc(CN(C)C)c(O)c(CN(C)C)c1`, the Potency [1] is reported as “inactive”, the outcome [2] is reported as “inactive” and the Potency [3] is reported as “inactive”. For the same molecule, the Potency [5] was “inactive”, the Potency [6] was “inactive” and the outcome [7] was “inactive”. The Potency [17] was “inactive”, the Potency [8] was “inactive” and the outcome [9] was “inactive”. For the same molecule, the max response [10] was -0.259% (inactive) and 3.23% (inactive), the Potency [11] was “inactive” and the outcome [13] was “inactive”. The Potency [14] was “inactive”, the Potency [15] was “inactive” and the Potency [16] was “inactive”.
In the case of `c1ccc2[nH]c(-c3cscn3)nc2c1`, the Potency [1] is reported as “inactive”, the outcome [2] is reported as “inactive” and the Potency [3] is reported as “inactive”. For the same molecule, the outcome [4] was “inactive”, the Potency [5] was “inactive” and the Potency [6] was “inactive”. The outcome [7] was “inactive”, the outcome [9] was “inactive” and the max response [10] was -21.8% (inactive). For the same molecule, the Potency [11] was “inactive”, the Potency [12] was “inactive” and the outcome [13] was “inactive”. For the same molecule, the Potency [15] was “inactive” and the Potency [16] was “inactive”.
In the case of `C1CNCCN1`, the Potency [1] is reported as “inactive”, the outcome [2] is reported as “inactive” and the Potency [3] is reported as “inactive”. The outcome [4] was “inactive”, the Potency [5] was “inactive” and the Potency [6] was “inactive”. For the same molecule, the outcome [7] was “inactive”, the Potency [8] was “inactive” and the outcome [9] was “inactive”. For the same molecule, the max response [10] was 0.515% (inactive) and 0.916% (inactive), the Potency [11] was “inactive” and the outcome [13] was “inactive”. For the same molecule, the Potency [18] was “inactive”, the Potency [15] was “inactive” and the Potency [16] was “inactive”.
In the case of `COCCOCCOC`, the Potency [1] is reported as “inactive”, the outcome [2] is reported as “inactive” and the Potency [3] is reported as “inactive”. For the same molecule, the outcome [4] was “inactive”, the Potency [5] was “inactive” and the Potency [6] was “inactive”. For the same molecule, the outcome [7] was “inactive”, the Potency [8] was “inactive” and the outcome [9] was “inactive”. For the same molecule, the max response [10] was 13% (inactive) and 10.3% (inactive), the Potency [11] was “inactive” and the Potency [12] was “inactive”. The outcome [13] was “inactive”, the Potency [18] was “inactive” and the Potency [15] was “inactive”. The Potency [16] was “inactive”.
In the case of `C#C[C@]1(O)CC[C@H]2[C@@H]3CCc4cc(O)ccc4[C@H]3CC[C@@]21C`, the Potency [1] is reported as “inactive”, the outcome [2] is reported as “inactive” and the Potency [3] is reported as 100 µM (active) and 61.9 µM (active). The Potency [5] was 8.65 µM (active) and 19.5 µM (active), the Potency [6] was “inactive” and the outcome [7] was “inactive”. The Potency [17] was 12.2 µM (active) and inactive, the Potency [8] was “inactive” and the outcome [9] was “inactive”. For the same molecule, the Potency [10] was 6.87 µM (active) and 21.9 µM (active), the Potency [11] was “inactive” and the Potency [12] was “inactive”. The outcome [13] was “inactive”, the Potency [18] was 43.3 µM (active) and 6.7 nM (active) and the Potency [14] was 17.3 µM (active) and 19.5 µM (active). The Potency [15] was “inactive” and the Potency [16] was “inactive”.
With `COc1ccc(C(=O)c2ccccc2)c(O)c1` the Potency [1] was “inactive”, the outcome [2] was “inactive” and the Potency [3] was “inactive”. The outcome [4] was “inactive”, the Potency [5] was “inactive and 9.77 µM (active)” and the Potency [6] was “inactive”. For the same molecule, the outcome [7] was “inactive”, the Potency [8] was “inactive and 21.9 µM (active)” and the outcome [9] was “inactive”. For the same molecule, the Potency [10] was 7.76 µM (active), the max response [10] was -12.2% (inactive) and 5.78% (inactive) and the Potency [11] was “inactive”. For the same molecule, the outcome [13] was “inactive”, the Potency [14] was “inactive” and the Potency [15] was “inactive”. For the same molecule, the Potency [16] was “inactive”.
With `CCCCC/C(C=O)=C\c1ccccc1` the Potency [1] was “inactive”, the outcome [2] was “inactive” and the Potency [3] was “inactive”. For the same molecule, the outcome [4] was “inactive”, the Potency [5] was “inactive” and the Potency [6] was “inactive”. For the same molecule, the outcome [7] was “inactive”, the Potency [17] was “inactive” and the Potency [8] was “inactive”. For the same molecule, the outcome [9] was “inactive”, the max response [10] was -12% (inactive) and 4.41% (inactive) and 0.735% (inactive) and the Potency [11] was “inactive”. For the same molecule, the outcome [13] was “inactive”, the Potency [15] was “inactive” and the Potency [16] was “inactive”.
In the case of `C#C[C@]1(O)CC[C@H]2[C@@H]3CCC4=CC(=O)CC[C@@H]4[C@H]3CC[C@@]21CC`, the Potency [1] is reported as “inactive”, the outcome [2] is reported as “inactive” and the Potency [3] is reported as “inactive and 89.8 µM (active)”. The outcome [4] was “inactive”, the Potency [5] was 43.6 µM (active) and inactive and the Potency [6] was “inactive”. For the same molecule, the outcome [7] was “inactive”, the Potency [8] was 43.6 µM (active) and inactive and the outcome [9] was “inactive”. The Potency [10] was 43.6 µM (active), the max response [10] was -17.5% (inactive) and the outcome [13] was “inactive”. The Potency [18] was “inactive and 38.9 µM (active)”, the Potency [15] was “inactive” and the Potency [16] was 49.1 µM (active) and inactive.
With `CC(=O)OC/C=C(C)/C=C/C=C(C)/C=C/C1=C(C)CCCC1(C)C` the Potency [1] was “inactive”, the outcome [2] was “inactive” and the Potency [3] was “inactive”. The outcome [4] was “inactive”, the Potency [5] was “inactive” and the Potency [6] was “inactive”. The outcome [7] was “inactive”, the Potency [17] was “inactive” and the Potency [8] was “inactive”. For the same molecule, the outcome [9] was “inactive”, the max response [10] was -17.8% (inactive) and 3.29% (inactive) and 17.2% (inactive) and the Potency [11] was “inactive”. The outcome [13] was “inactive”, the Potency [18] was “inactive” and the Potency [15] was “inactive”. The Potency [16] was “inactive”.
In the case of `O=C(O)CCCCC1CCSS1` (stereo not given), the Potency [1] is reported as “inactive”, the Potency [3] is reported as “inactive” and the Potency [19] is reported as “inactive”. For the same molecule, the activity change, positive = activation ([20]; at 42.5 µM (top of the series)) was 4.75% (inactive), the activity change, positive = activation ([20]; at 92.4 µM (top of the series)) was -0.498% (inactive) and 6.05% (inactive) and the outcome [4] was “inactive”. The Potency [5] was “inactive”, the Potency [6] was “inactive” and the outcome [7] was “inactive”. The Potency [17] was “inactive”, the Potency [8] was “inactive” and the outcome [9] was “inactive”. The max response [10] was 9.73% (inactive) and 12.3% (inactive) and 7.95% (inactive), the Potency [11] was “inactive” and the Potency [12] was “inactive”. For the same molecule, the outcome [13] was “inactive”, the Potency [18] was “inactive” and the Potency [15] was “inactive”. The Potency [16] was “inactive”.
